Among all 1,200 compounds or so, about 60 (5%) were called active. About 1% were inconclusive and are not listed.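 How the source made its calls: active means Decreasing signal and fitted IC50 at most twice the top valid tested dose; inconclusive means Bad fit or a level curve showing 30 to 70% inhibition; inactive means the rest.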 These entries were drawn from the full list. Measured potencies and affinities stand elsewhere.
Each molecule was assayed against NAD-dependent protein deacylase sirtuin-5, mitochondrial (Homo sapiens) (UniProt Q9NXA8) (assay: SIRT5 desuccinylase inhibitors, dose response, biochemical, fluorescence imaging, cherry-pick, set 5 (AID 720591;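 further: 0% = median of neutral control wells and -100% = median of positive control wells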)). Details: Purified SirT5, succinyl-peptide AMC, trypsin-coupled fluorescence; series mostly up to 15 µM; activity change, negative = inhibition: at the top concentration.
NAD-dependent protein deacylase sirtuin-5, mitochondrial (Homo sapiens), sequence (Q9NXA8 whole entry, looked up): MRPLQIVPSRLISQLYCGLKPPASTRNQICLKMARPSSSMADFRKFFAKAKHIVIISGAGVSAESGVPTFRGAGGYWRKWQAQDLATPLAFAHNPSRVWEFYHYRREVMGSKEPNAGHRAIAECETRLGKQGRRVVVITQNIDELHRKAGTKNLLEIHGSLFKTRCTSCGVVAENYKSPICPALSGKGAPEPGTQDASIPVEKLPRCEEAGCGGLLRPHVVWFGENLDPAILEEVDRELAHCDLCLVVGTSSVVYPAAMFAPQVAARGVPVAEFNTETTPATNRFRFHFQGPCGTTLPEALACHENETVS

Activity change, negative = inhibition, inactive:
Cc1ccc(CNC(=O)CCCCCNC(=O)N2CCn3c2nc2ccccc23)cc1 -20.1%
O=C(NC1CCCCC1)c1ccc(S(=O)(=O)c2ccccc2)cc1 -29.3%
CCOC(=O)C1CCN(C(=O)Cn2cc(C(=O)OC)c3ccccc32)CC1 -21.2%
COc1ccc(NC(=O)CN2CCN(c3ccccn3)CC2)cc1Cl 5.95%
C=C(C)COc1ccc(-c2ncncc2-c2ccc(OC)cc2)c(O)c1 4.58%
COc1ccc(-c2csc3nc(C(C)C)oc(=O)c23)cc1OC -30.7%
Cn1cc(C(=O)NCCc2ccccc2)c(=O)c2cc(S(=O)(=O)N3CCOCC3)ccc21 3.07%
CC(C)c1ccccc1NC(=O)c1cnccn1 -32.5%
O=C(c1ccccc1)c1coc2ccc(O)c(Cl)c12 -19.4%
CC(C)(C)C(=O)Oc1cccc(Nc2ncnc3ccccc23)c1 -14.3%
Nc1nc(-c2ccc(C(=O)O)cc2)cs1 -22.5%
O=C(O)CCC(=O)Nc1ccc(-c2nc3ccc(C(=O)c4ccccc4)cc3[nH]2)cc1 -28.6%
Cc1ccc(S(=O)(=O)NCC(=O)OCC(=O)NCc2ccc(F)cc2)cc1 -17%
Cc1nnc(SCC(=O)Nc2ncc3c(n2)CC(c2ccccc2)CC3=O)s1 (stereo unspecified) -14%
Cc1ccc(S(=O)(=O)Nc2ccc(N(C)C)cc2)cc1 -8.19%
COc1ccc(N2CC(NC(=O)N3CCc4ccccc43)CC2=O)cc1OC (stereo unspecified) -30%
CN(C)CCOC(=O)NCC12CC3CC(CC(C3)C1)C2 -14.8%
C[C@@H]1CN([C@@H](C)CO)C(=O)CCCn2nncc2CO[C@H]1CN(C)C(=O)C1CCCCC1 -4.24%
CCCCCCN1C[C@@H](O)[C@H](n2cc(COC(=O)c3ccccc3)nn2)C[C@@H]1c1ccc(C)cc1 11.7%
C[C@H]1COc2cc(NCCO)ccc2S(=O)(=O)N1 19.8%
Cc1ccc(S(=O)(=O)N2C[C@@H]3CCCC[C@@H]3[C@@H](C)[C@H]2c2cn(Cc3ccccc3)c3ncccc23)cc1 14.3%
CCOc1ccccc1NC(=O)CN1c2cccc3cccc(c23)S1(=O)=O 12.7%
Nn1c(C2CCC2)nc2cc(Cl)ccc2c1=O -25.2%
CCC(C)C(CO)NCCCn1cnc2c(SC)ncnc21 (stereo unspecified) 4.95%
Cc1csc(NC(=O)c2cc3ccccc3o2)n1 12.3%
Cc1nc(NC(=O)c2cc3ccccc3o2)sc1C 7.97%
Cc1ccc(OCCNC(=O)C2CCCCC2)cc1 7.97%
Cc1cc(C)c2c(CN3CCOCC3)cc(=O)oc2c1 2.2%
COc1ccc(CNC(=O)CCn2ccc3cc(S(=O)(=O)N4CCCC4)ccc32)cc1 -22.9%
COc1ccc(CN(C(=O)c2ccco2)c2ccc(C)cc2)cc1OC -33.2%
COc1ccc(CN(C(=O)c2ccco2)c2ccccc2)cc1 13.5%
CN1C(=O)[C@H]2[C@@H](C3CC3)N3C(=O)CN(CCO)C(=O)[C@@]3(Cc3ccccc3)[C@H]2C1=O -16.4%
CCOc1ccc(-c2noc(CCCC(=O)NC3CCCC3)n2)cc1OC 1.29%
CCCCCNC(=O)C(c1cc2ccccc2o1)n1c(=O)c(-c2ccccc2)nc2ccccc21 (stereo unspecified) -20.3%
CCCCCCNC(=O)c1ccc(Br)o1 2.66%
COc1ccc(CCNC(=O)COC(=O)CCC(=O)c2ccc(F)cc2)cc1OC 16.3%
COc1cc(C(=O)NCC2(N(C)C)CCCCC2)ccc1OCc1ccccc1 5.49%
Cn1c(NCCCO)nc2c1c(=O)n(Cc1ccccc1F)c(=O)n2C 5.2%
CC(=O)c1cc(-c2ccc(F)cc2)n(CCC(=O)NC(C)(C)C)c1C 40.1%
CCCCNC(=O)C[C@@H]1C[C@@]2(C(=O)OC)CC(C)(C)CC=C2N(Cc2ccco2)C1=O 2.48%
COC(CNC(=O)CC1C(=O)N(Cc2ccccc2)C(C)c2nc3ccccc3n21)OC (stereo unspecified) 16.8%
Cc1ccc(S(=O)(=O)N2C[C@@H](C)[C@]3(C2)[C@H](O)[C@H](OC(=O)NCc2ccco2)C[C@H]2C(=O)N(c4ccccc4)C(=O)[C@H]23)cc1 -12.3%
OC[C@@H]1CN(Cc2cccs2)C[C@H](n2cnc3c(Nc4ccccc4)ncnc32)O1 1.28%
CCc1cc2c(=O)c(-c3nc4ccccc4n3C)coc2c(CN2CCCCC2)c1O 32.2%
Cc1ccc(NC(=O)c2ccc3c(c2)CCN3S(C)(=O)=O)cc1 11.9%
Cc1cc(C)cc(N(C(=O)CCC(=O)Nc2cc(C)on2)C(C(=O)NC2CCCC2)c2ccco2)c1 (stereo unspecified) -2.73%
COc1ccc(CC(=O)NCC2CCCN(Cc3ccc(OC(F)(F)F)cc3)C2)cc1 (stereo unspecified) -23.7%
CCOC(=O)C(Cc1ccc(NC(C)=O)cc1)N1C(=O)c2ccccc2C1=O (stereo unspecified) -8.71%
O=C(OCC(=O)N1CCCC1)c1cc(Br)ccc1Cl -18.6%
COc1ccccc1-c1cc(C(=O)NC(C)C)no1 -1.51%
Oc1ccc(-c2n[nH]c(C(F)(F)F)c2-c2ccccc2)c(O)c1 -7.08%
CC1c2nc3ccccc3n2C(CC(=O)NC2CC2)C(=O)N1Cc1ccccc1 (stereo unspecified) 4.72%
Cc1ccc(Cn2c(N3CCN(C)CC3)nc3c2c(=O)[nH]c(=O)n3C)cc1 -22.3%
Cn1c(=O)[nH]c(=O)c2c1nc(N1CCNCC1)n2Cc1ccccc1 15.6%
Oc1ccc(-c2nccc(-c3ccc(Cl)cc3Cl)n2)cc1 -31.7%
Cc1ccc(-c2nc3c(Cl)cc(C(F)(F)F)cn3c2Cc2cccc(F)c2)cc1 6.86%
CC(=O)c1cccc(NC(=O)CCS(=O)(=O)c2ccc(Br)s2)c1 -17.1%
O=C(Nc1ccc2c(c1)OCCO2)C(c1ccnc2ccccc12)N1CCN(c2ccc(F)cc2)CC1 (stereo unspecified) 18.7%
C=CC[C@H](CC(=O)N(CCO)Cc1ccccc1)C(=O)N[C@@H](COC(=O)[C@H](CC=C)CC(=O)OC(C)(C)C)Cc1c[nH]c2ccccc12 17%
CSc1nc(N)nc2c1ncn2CC(=O)NCC1CCCO1 (stereo unspecified) 5.49%
O=C(NCc1ccc(F)cc1)C1CC(=O)N(C2CCCCC2)C1 (stereo unspecified) -24.7%
Cc1cc(C)c(NC(=O)CN(C)C(=O)CNC(=O)c2cccs2)c(C)c1 -17.8%
O=C(Nc1ccccc1Cl)c1cccs1 -20.1%
COc1ccccc1CCNS(=O)(=O)c1cc2c3c(c1)C(C)C(=O)N3CCC2 (stereo unspecified) -29.6%
COc1ccc(Nc2oc(-c3ccco3)nc2S(=O)(=O)c2ccc(F)cc2)cc1 -8.04%
Cc1nn(CC(=O)N(C)C)c(=O)c2ccccc12 -8.69%

Source: PubChem BioAssay AID720591 (Broad Institute, 2013)
